Data taken from PubChem BioAssay (NCI).
This is part of a sample that, as a whole, favours compounds with a hit. Of some 83,000 tested, about 20% had one in any assay.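 Step 1: grow cells in 96-well plates. Step 2: add test compound at a single concentration. Step 3: incubate 48 h. Step 4: record percent growth.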 Unmarked numbers belong to inactive results. The source made the active and inactive calls. The calls were made as follows: active = growth percent below 10; inactive = the rest.

Tests used:
Assay in all cases: NCI-60 one-dose screen, 48 h (100 = growth as untreated, 0 = no growth, -100 = all killed)
Conditions in all cases: 10 µM unless noted
T-47D breast = system: T-47D breast
BT-549 breast = system: BT-549 breast
MDA-MB-435 melanoma = system: MDA-MB-435 melanoma
SW-620 colon = system: SW-620 colon
MCF7 breast = system: MCF7 breast
HCT-116 colon = system: HCT-116 colon
HCC-2998 colon = system: HCC-2998 colon
KM12 colon = system: KM12 colon

Row | SMILES | growth (T-47D breast) | growth (BT-549 breast) | growth (MDA-MB-435 melanoma) | growth (SW-620 colon) | growth (MCF7 breast) | growth (HCT-116 colon) | growth (HCC-2998 colon) | growth (KM12 colon)
1 | CNS(=O)(=O)c1n[nH]nc1-c1cc(C(C)(C)C)c(O)c(C(C)(C)C)c1 | 78.9% | 101% | 106% | 109% | 93.8% | 94.6% | 105% | 105%
2 | N=C1CCC(=N)c2c1c(O)c1ccccc1c2O | 89.5% | 97.1% | 114% | 101% | 138% | 101% | – | 96.8%
3 | CCCCCCCCCCCC(c1ccccc1)[N+](C)(C)C (centres undefined) | 2.28% (active) | -36.3% (active) | 8.21% (active) | 41.9% | 16.1% | 9.83% (active) | – | -20.7% (active)
4 | O=C(NCCCNc1cc(-c2cn(-c3ccccc3)nc2-c2cccc(O)c2)ccn1)c1cccc(O)c1 | 8.13% (active) | 37.5% | 32.1% | 51% | 47.3% | 47.3% | 64.8% | 45.3%
5 | COC(=O)[C@]12CC[C@@H](C)[C@H](C)[C@@H]1C1=CC[C@@H]3[C@@]4(C)C(C=O)=C[C@@](C)(COC(C)=O)[C@@H]4[C@H](O)C[C@@]3(C)[C@]1(C)CC2 | -18.5% (active) | -19.8% (active) | -24.3% (active) | -59.4% (active) | -11.7% (active) | -76.8% (active) | -71% (active) | -27.5% (active)
6 | COc1ccc(C2=Nc3c(N)ncnc3NC(c3ccc4c(c3)OCO4)C2)cc1 (centres undefined) | 80.3% | 89% | 94.2% | 85.5% | 76.1% | 74.2% | -6.86% (active) | 95.8%
7 | COC(=O)c1c2c(c(C)[n+]([O-])c1C)C(=O)C(NCc1ccc(F)cc1)=CC2=O | 6.75% (active) | 52.4% | -72.9% (active) | 6.37% (active) | -0.8% (active) | 1.27% (active) | 25.7% | 19.9%
8 | O=c1c2c3c(sc2nc(N/N=C/c2ccc(Br)cc2)n1Cc1ccccc1)CCCC3 | 87.5% | 93.6% | 83.4% | 83.8% | 58.3% | 67.4% | 37.3% | 81.9%
9 | Cn1c2c(c3ccc(Cl)c(Cl)c31)C(C#N)C1(CCNCC1)NC2=O (centres undefined) | 46.8% | 45% | 5.97% (active) | 30.5% | -12.3% (active) | 13% | -17.8% (active) | 31.7%
10 | C[C@H]1[C@H]2[C@H]3CC[C@@H]4[C@@]5(C)C/C(=C/c6cccnc6)C(=O)C(C)(C)[C@@H]5CC[C@@]4(C)[C@]3(C)CC[C@]23CO[C@]1(C)[C@@H](C(=O)/C=C\c1cccnc1)C3 | 24.6% | -20.1% (active) | -7.3% (active) | -26.4% (active) | 9.88% (active) | -45.6% (active) | -67.2% (active) | -55.6% (active)
11 | COc1ccc2nc(NNC(=O)c3cnccn3)c3cccn3c2c1 | 0.223% (active) | 12.7% | 13.5% | 0.919% (active) | -31.6% (active) | -26.5% (active) | 37.4% | 4.7% (active)
12 | CC1(C)CC[C@]2(C(=O)N3CCOCC3)CC[C@]3(C)C(=CC[C@@H]4[C@@]5(C)CC[C@H](OC(=O)c6cccnc6)C(C)(C)[C@@H]5CC[C@]43C)[C@@H]2C1 | 54.7% | 72.3% | 70.2% | 45.4% | 67.4% | 31.8% | 58.7% | 53.5%
13 | COC1=CC(=O)C[C@@H](C)[C@]12Oc1c(Cl)c(OC)cc(OC)c1C2=O | 105% | 78.3% | 1.96% (active) | 81.5% | 85.2% | 92.4% | 75.5% | 65.5%
14 | O=C(/C=C/c1cccc(O)c1)c1cccc(-n2cc(-c3ccc4ccccc4c3)[nH]c2=O)c1 | -22.5% (active) | -29.8% (active) | -15.6% (active) | -55.1% (active) | -32.2% (active) | -100% (active) | 44.3% | -72% (active)
15 | Cc1ccc(Cl)c(NS(=O)(=O)c2ccc(-c3cnc(C4CC4)o3)cc2)c1 | 45% | 34.5% | -59.6% (active) | 18.6% | 12.4% | 13.8% | 26.8% | 16.5%
16 | O=[N+]([O-])c1ccc(N2c3ccncc3Sc3ccncc32)cc1 | 97.4% | 114% | 112% | 103% | 101% | 91.6% | 110% | 93.5%

Row | SMILES | growth (T-47D breast) | growth (BT-549 breast) | growth (MDA-MB-435 melanoma) | growth (SW-620 colon) | growth (MCF7 breast) | growth (HCT-116 colon) | growth (HCC-2998 colon) | growth (KM12 colon)
17 | Cn1c(=O)c2[nH]c(NN)nc2n(C)c1=O | 104% | 84.7% | 106% | 97.8% | 104% | 102% | – | 119%
18 | O=C(NCCc1ccc(O)c(O)c1)C12CC3CC(CC(C3)C1)C2 | 93.1% | 92.7% | 107% | 91% | 89.4% | 82.6% | 115% | 117%
19 | CCCCCCCCCCN(CCCCCCCCCC)CC(=O)c1ccc2cc(Br)c3ccccc3c2c1 | 72.1% | 72% | 33.3% | -94.2% (active) | 99% | -22.8% (active) | – | -13.9% (active)
20 | Cn1c(=O)c2c(nc(Cl)n2CCl)n(C)c1=O | 103% | 61.8% | 43.5% | 45.9% | 84.4% | 95.9% | – | 116%
21 | O=c1ccn2nc3ccccc3c2[nH]1 | 95% | 98.2% | 118% | 114% | 107% | 103% | – | 112%
22 | CCN(CC)c1ccc(C(=O)c2ccc(N(CC)CC)cc2)cc1 | 20.1% | 4.9% (active) | 0.459% (active) | 26.4% | 13.5% | 10.2% | – | 25.1%
23 | COc1ccc2[nH]c(O)c(C(=Nc3ccc(N(C)C(=O)CN4CCN(C)CC4)cc3)c3ccccc3)c2c1 | 53.4% | 35.8% | 42.3% | 16.8% | 29% | 11.1% | 34.3% | 18.2%
24 | CCC1(C2CCCC2)NC(=O)NC1=O (centres undefined) | 93.4% | 95.3% | 102% | 104% | 83.9% | 99.3% | – | 116%
25 | O=c1c2c3c(sc2n2c(-c4cc(-c5ccccc5)nn4-c4ccccc4)nnc2n1Cc1ccccc1)CCCC3 | 72.5% | 97.4% | 85.2% | 83.2% | 68.3% | 55.4% | 98.8% | 84.1%
26 | N#C/C(=C\c1ccc(Br)cc1)n1nnc2cc(F)c(F)cc21 | -1.87% (active) | 22.2% | 4.75% (active) | 13.2% | 14% | 15.3% | 40% | 10.3%
27 | C[C@]12CC[C@@H]3c4cc(OC(F)F)c(O)cc4CC[C@H]3[C@@H]1CC[C@@H]2OS(N)(=O)=O | 47% | 67.7% | 0.824% (active) | 31.2% | 24.2% | 29.8% | 47.5% | 18.9%
28 | COc1cc(C2CC(=O)Nc3c2c(C)nn3-c2nc3ccccc3[nH]2)c(OC)c2c1OCO2 (centres undefined) | 67.2% | 76% | -20.2% (active) | 47.1% | 45.3% | 61.6% | 97.5% | 52.1%
29 | COc1ccc2c(c1)O/C(=C\c1cccc(OCC(=O)Nc3nc4ccccc4s3)c1)C2=O | 62.1% | -51.7% (active) | 96.5% | 79% | 73.7% | 76.5% | – | 88.2%
30 | COc1cccc(-c2nn(-c3ccccc3)cc2-c2ccnc(NCCNC(=O)Nc3ccccc3)c2)c1 | 20.3% | 30.2% | 42.9% | 71.9% | 56.6% | – | 39.1% | 37.6%
31 | CNC(=O)c1cc(Oc2ccc3nc(Nc4ccc(Cl)c(C(F)(F)F)c4)ccc3c2)ccn1 | 43.5% | 83.1% | 52.3% | 104% | 42.7% | – | 65.5% | 52.7%
32 | Cc1ccc(S(=O)(=O)N/N=C\c2cc(Cl)ccc2O)cc1 | 86% | 91.7% | 82% | 81.4% | 82.6% | 48.2% | – | 108%
